Assay outcomes from PubChem.
Dicer processing: blocks human Dicer maturation of pre-miR-21; cat-ELCCA pre-miR-21 Dicer processing, chemiluminescence; active compounds read high; Q9UPY3; 6% of 47,000 active; z-score at 25 µM; AID 1347074; in the data active means z-score above about 3, passing the limit was not always enough;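 further: higher signal means more uncleaved substrate so more Dicer inhibition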
Target sequence (Q9UPY3 whole entry, looked up): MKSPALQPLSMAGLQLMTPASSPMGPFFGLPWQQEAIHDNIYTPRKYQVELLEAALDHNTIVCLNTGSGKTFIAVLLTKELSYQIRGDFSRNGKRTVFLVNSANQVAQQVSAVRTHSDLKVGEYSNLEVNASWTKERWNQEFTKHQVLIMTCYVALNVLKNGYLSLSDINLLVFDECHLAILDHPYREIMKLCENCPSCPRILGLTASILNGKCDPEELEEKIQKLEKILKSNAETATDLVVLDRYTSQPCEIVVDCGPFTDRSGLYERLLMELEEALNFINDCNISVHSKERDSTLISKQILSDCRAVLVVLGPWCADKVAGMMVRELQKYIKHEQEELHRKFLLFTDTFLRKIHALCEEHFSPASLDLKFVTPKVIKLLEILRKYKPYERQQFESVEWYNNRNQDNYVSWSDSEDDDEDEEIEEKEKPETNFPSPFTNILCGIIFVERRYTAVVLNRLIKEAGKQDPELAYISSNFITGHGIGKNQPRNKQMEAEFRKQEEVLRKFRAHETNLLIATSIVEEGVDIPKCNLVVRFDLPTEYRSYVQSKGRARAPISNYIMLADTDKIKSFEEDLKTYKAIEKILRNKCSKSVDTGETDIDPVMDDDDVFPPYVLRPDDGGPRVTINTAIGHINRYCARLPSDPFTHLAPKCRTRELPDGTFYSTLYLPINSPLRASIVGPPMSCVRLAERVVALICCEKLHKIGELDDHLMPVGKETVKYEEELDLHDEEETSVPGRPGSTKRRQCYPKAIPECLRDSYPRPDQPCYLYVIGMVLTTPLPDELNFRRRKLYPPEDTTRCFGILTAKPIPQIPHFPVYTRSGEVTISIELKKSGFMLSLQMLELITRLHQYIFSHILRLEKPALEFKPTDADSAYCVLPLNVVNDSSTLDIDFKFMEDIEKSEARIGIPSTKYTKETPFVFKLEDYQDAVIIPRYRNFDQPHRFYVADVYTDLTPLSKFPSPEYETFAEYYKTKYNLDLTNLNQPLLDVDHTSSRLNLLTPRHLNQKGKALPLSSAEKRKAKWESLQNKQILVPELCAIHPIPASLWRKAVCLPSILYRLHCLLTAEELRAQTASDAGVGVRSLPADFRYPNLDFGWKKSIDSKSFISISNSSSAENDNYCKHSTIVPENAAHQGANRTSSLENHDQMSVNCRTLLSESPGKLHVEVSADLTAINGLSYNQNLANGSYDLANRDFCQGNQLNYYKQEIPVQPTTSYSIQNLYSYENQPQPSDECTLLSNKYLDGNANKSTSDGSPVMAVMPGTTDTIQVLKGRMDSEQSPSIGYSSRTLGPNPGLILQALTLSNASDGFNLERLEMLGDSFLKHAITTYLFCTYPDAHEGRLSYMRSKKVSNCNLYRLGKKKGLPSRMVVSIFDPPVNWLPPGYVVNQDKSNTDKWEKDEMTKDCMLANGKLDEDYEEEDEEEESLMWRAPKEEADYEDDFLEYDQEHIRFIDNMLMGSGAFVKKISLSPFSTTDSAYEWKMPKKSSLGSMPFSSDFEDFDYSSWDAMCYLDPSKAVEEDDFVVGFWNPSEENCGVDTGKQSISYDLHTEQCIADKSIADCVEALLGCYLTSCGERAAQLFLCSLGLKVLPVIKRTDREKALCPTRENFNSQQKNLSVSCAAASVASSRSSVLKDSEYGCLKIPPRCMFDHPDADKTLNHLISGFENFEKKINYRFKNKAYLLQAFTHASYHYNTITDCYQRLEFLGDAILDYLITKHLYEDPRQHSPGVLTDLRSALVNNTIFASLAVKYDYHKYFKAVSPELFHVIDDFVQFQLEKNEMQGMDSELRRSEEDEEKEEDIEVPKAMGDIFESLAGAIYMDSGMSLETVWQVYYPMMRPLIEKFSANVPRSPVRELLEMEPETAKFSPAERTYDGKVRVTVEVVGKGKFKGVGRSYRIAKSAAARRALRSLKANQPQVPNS
A number is an active result; - = inactive. This excerpt belongs to a sample that is enriched for hits.

SMILES	Dicer processing
CCN1C(=O)C2(/C(=C(/O)c3ccc(F)cc3)C(=O)C(=O)N2CCN2CCOCC2)c2ccccc21 (configuration not stated)	5.7
Cc1coc(C)c1C(=O)CC1(O)C(=O)N(C)c2ccccc21 (configuration not stated)	3.4
Cc1nc(=O)c(-c2ccccc2)c(C)n1CCc1c[nH]c2ccccc12	-
Cn1c(=O)c2c(nc(Br)n2Cc2ccc(Cl)cc2)n(C)c1=O	4.2
CCCOc1ccccc1C1C(C(=O)OC(C)C)=C(C)Nc2nnnn21 (configuration not stated)	-
C=C(C)c1cccc(C(C)(C)NC(=O)NCCc2ccccc2)c1	-
Cc1ccc2c(c1)C(=O)OC1(O)C3C4C=CC(C4)C3C(=O)N21 (configuration not stated)	-
CC1(C)Cc2c(sc3[nH]c(=O)n(CC(=O)O)c(=O)c23)CO1	3.92
O=C(NCc1ccncc1)c1cc(-c2ccc3c(c2)OCO3)nc2ccccc12	-
O=C1CSC(c2cccnc2)N1CCc1ccc(Cl)cc1 (configuration not stated)	-
Cc1c(C#N)c(N)n(Cc2cc(C(F)(F)F)cc(C(F)(F)F)c2)c1C	-
CC(C)(O)C#Cc1ccc(/C=N/O)cc1	-
COCCOC(=O)Cn1nnc2sc3c(c2c1=O)CCC(C)C3 (configuration not stated)	-
C=CCOc1ccc(C2c3c(oc4ccccc4c3=O)C(=O)N2c2ccccn2)cc1 (configuration not stated)	4.1
O=C(OCCN=C1NS(=O)(=O)c2ccccc21)c1ccc(S(=O)(=O)N2CCOCC2)cc1	-
CCCCN1C(=O)c2cccc3cc([N+](=O)[O-])cc(c23)C1=O	-
Cc1ccc(S(=O)(=O)N2CCCC3(CCCCC3)C2)cc1	-
CCOC(=O)N1CCC(N2CCCC(C(=O)N3CCCC3)C2)CC1 (configuration not stated)	-
Nc1sc(-c2ccccc2)cc1-c1n[nH]c(=S)n1-c1ccc(F)cc1	-
COc1ccc(CO)c(Cl)c1OC	-
O=C(c1cccs1)n1c2ccc(F)cc2c2nc3ccccc3nc21	-
CCOc1ccc(C2Oc3ccc(Cl)cc3C3CC(c4ccco4)=NN32)cc1 (configuration not stated)	3.82
CCCCOC(=O)C1=C(C)NC2=C(C(=O)CC(C)(C)C2)C1c1ccc(Cl)cc1 (configuration not stated)	-
COc1ccc(/C=C/c2nn3c(Cc4ccccc4)nnc3s2)cc1	-
CCCOC(=O)CSc1nnc(-c2ccc(N(C)C)cc2)o1	-
SMILES	Dicer processing
Fc1ccc(-n2ncc(-c3nnnn3-c3ccccc3)c2-c2cccc(Cl)c2)cc1	-
O=[N+]([O-])c1ccc2c(c1)ncn2-c1ccccc1	-
CC(C)CCSc1nc(N2CCCC2)c2c(c1C#N)CC(C)(C)OC2	3.1
COc1ccc(CN2C(=O)c3oc4ccc(Br)cc4c(=O)c3C2c2cccc(O)c2)cc1 (configuration not stated)	-
Cc1cc(N/C=C(\C#N)C(=O)c2cccs2)no1	-
COc1ccc(N2C(=O)C3C4c5ccccc5C(C(C)O)(c5ccccc54)C3C2=O)cc1 (configuration not stated)	-
O=C1C2C3C=CC(C3)C2C(=O)N1c1cccc(N2C(=O)C3C4C=CC(C4)C3C2=O)n1 (configuration not stated)	-
CN1CCc2nc3sc(C(=O)Nc4ccc(F)cc4)c(N)c3cc2C1	-
COc1ccc(C2Nc3c(C)cc(C)cc3-c3cc(C)nn32)cc1 (configuration not stated)	-
Cc1nn(CC(=O)O)cc1Br	-
CCOc1ccc(C2c3c(oc4ccccc4c3=O)C(=O)N2c2ccc(C)cn2)cc1OCC (configuration not stated)	-
CN1CCN(CCCCC(=O)O)CC1	4
O=C(NCc1ccc(S(=O)(=O)Nc2ccc(I)cc2F)s1)c1ccccc1	-
CC1=CC(C)(C)N2C(=O)C(=O)c3cc(OC(=O)CCC4CCCCC4)cc1c32	-
COc1ccc(-c2cnc3ncnn3c2N)cc1OC	-
Cc1cc(-c2noc(COc3ccccc3F)n2)c2ccccc2n1	-
CC(=O)Nc1nc(NC(C)=O)nc(-c2ccccc2C)n1	-
NN/C(N)=N/C(N)=Nc1cccc(F)c1	-
O=C1OC(c2ccccc2)=N/C1=C/c1ccc(OCc2ccccc2)cc1	-
O=C1CCC(c2ccc(Cl)cc2)=NN1	-
CC(C)COC(=O)C(C)Oc1ccc2c(=O)c(Oc3ccccc3Cl)coc2c1 (configuration not stated)	-
CSc1cccc(NC(=O)c2sc3nc(C)cc(C)c3c2N)c1	-
Clc1ccc(-c2ccc3c4ccccc4cc-3o2)cc1	-
Cc1ccc(C(=O)C(C)Sc2ccc(Cl)cc2)cc1Cl (configuration not stated)	-
CC1(C)CSC(=NC2CCCCC2)N1	3.2
COc1ccc(CCn2cnc3cc(C(F)(F)F)ccc32)cc1OC	-
